In PubChem BioAssay (NCATS):
Results filed as inconclusive are left out. Where a call stands in place of a potency, no number is given. Active and inactive are the calls of the source. Calls follow the shape of the dose curve; as a rule, active = well fitted inhibition curve with a large enough effect; inconclusive = small, poorly fitted or top-dose-only effect; inactive = flat fitted curve, though single readings scatter. Where a SMILES comes first, the peptide text is derived from it. Bridges are numbered along the chain shown (N, C = ends). [ ]: non-standard residue; d: D form. The star is where a group is joined. X1 = CC[C@@H](C)[C@@H](N)C1=N[C@H](C(=O)*)CS1; d(aIle) = CC[C@H](C)[C@@H](N)C(=O)O; pGlu = O=C1CC[C@@H](C(=O)O)N1; dOrn = NCCC[C@@H](N)C(=O)O

test system: astro; experiment: Drug repurposing screens with cells derived from glioblastoma tumor samples (AID 1345199); settings: viability, ATP luminescence, 48 h; series mostly up to 45.9 µM; also: nearly all actives have a fitted effect of over 40% in size
Description: CD133+ cells were isolated from GBM patient biopsies and cultured as neurospheres. Neurospheres from four patients were used to screen the NCATS pharmaceutical collection (NPC) library of approved drugs and bioactive compounds. […] The neurospheres were incubated with drugs for 48 hours in 1536-well format, then assayed with an ATP content cell viability assay. […] These hits were cherry picked to confirm activity in the four original GBM lines screened plus three other slower growing GMB lines (unable to yield enough cells for a full primary screen). Variable activities of the confirmed primary hits in the different GBM patient lines were observed. The patient line 206 responded to the greatest number of compounds and line 923 responded to the least amount of active compounds.

| SMILES | Potency |
| --- | --- |
| O=[n+]1ccn([O-])c2ccccc21 | inactive |
| CN1CCC(OC(=O)C(Oc2ccc(Cl)cc2)Oc2ccc(Cl)cc2)CC1 | inactive |
| NC(N)=O | inactive |
| O=C1[O][Bi][O]c2ccccc21 | inactive |
| COc1cc2c(cc1OC)[C@@H](c1ccccc1)CN(C)CC2 | inactive |
| CC(C)C[C@H](NC(=O)[C@@H](Cc1c[nH]c2ccccc12)NC(=O)[C@H](Cc1ccc(O)cc1)NC(=O)[C@H](CO)NC(=O)[C@H](Cc1c[nH]c2ccccc12)NC(=O)[C@H](Cc1cnc[nH]1)NC(=O)[C@@H]1CCC(=O)N1)C(=O)N[C@@H](CCCN=C(N)N)C(=O)N1CCC[C@@H]1C(=O)NCC(N)=O | inactive |
| CCN(CC)CCOc1ccccc1OC | inactive |
| CCN(CC)CCOC[C@H]1O[C@@H](O)[C@H](OCCN(CC)CC)[C@@H](O)[C@@H]1O | inactive |
| Cn1c(=O)c2c(ncn2CCOC(=O)C(C)(C)Oc2ccc(Cl)cc2)n(C)c1=O | inactive |
| NCCCC[C@H](N)C(=O)O | inactive |
| CC1=C[C@H](O)CC(C)(C)[C@H]1/C=C/C(C)=C/C=C/C(C)=C/C=C/C=C(C)/C=C/C=C(C)/C=C/C1=C(C)C[C@@H](O)CC1(C)C | inactive |
| O=C1N=C2SCCN2C(=O)C1Cc1ccc(Cl)cc1 (stereo not given) | inactive |
| C=CC[N+]1([C@H]2C[C@H]3[C@@H]4CC[C@H]5C[C@H](O)[C@@H](N6CCOCC6)C[C@]5(C)[C@H]4CC[C@]3(C)[C@H]2OC(C)=O)CCCC1 | inactive |
| NC(=O)Oc1ccc(Cc2ccccc2)cc1 | inactive |
| CC(/C=C/C=C(\C)C(=O)O[C@@H]1O[C@H](CO[C@@H]2O[C@H](CO)[C@@H](O)[C@H](O)[C@H]2O)[C@@H](O)[C@H](O)[C@H]1O)=C\C=C\C=C(C)\C=C\C=C(/C)C(=O)O[C@@H]1O[C@H](CO[C@@H]2O[C@H](CO)[C@@H](O)[C@H](O)[C@H]2O)[C@@H](O)[C@H](O)[C@H]1O | inactive |
| O=C(O)/C=C/c1ccccc1 | inactive |
| CO[C@@H]1[C@H](OC(=O)/C=C/C=C/C=C/C=C/C(=O)O)CC[C@]2(CO2)[C@H]1[C@@]1(C)O[C@@H]1CC=C(C)C | inactive |
| CC[C@H](C)[C@H](NC(=O)[C@H](Cc1ccccc1)NC(=O)[C@H](C)NC(=O)[C@H](CC(=O)O)NC(=O)[C@H](CCCCN)NC(=O)[C@H](CO)NC(=O)[C@@H]1CCCN1C(=O)[C@@H]1CCC(=O)N1)C(=O)NCC(=O)N[C@@H](CC(C)C)C(=O)N[C@@H](CCSC)C(N)=O ([pGlu]PSKDAFIGLM-NH2) | inactive |
| CCCOC(=O)c1ccccc1O | inactive |
| CCCC1C(=O)N2C(N(C)C)=Nc3ccc(C)cc3N2C1=O (stereo not given) | inactive |

| SMILES | Potency |
| --- | --- |
| CC(=O)N[C@@H]([C@@H](O)[C@H](O)[C@H](O)CO)[C@@H](O)CC(=O)C(=O)O | inactive |
| CC1=CC(=O)NS(=O)(=O)O1 | inactive |
| CCCC(=O)O | inactive |
| COC1=C(OC)C(=O)C(C/C=C(\C)CC/C=C(\C)CC/C=C(\C)CC/C=C(\C)CC/C=C(\C)CC/C=C(\C)CC/C=C(\C)CC/C=C(\C)CC/C=C(\C)CCC=C(C)C)=C(C)C1=O | inactive |
| CCCCC/C=C\C/C=C\C/C=C\CCCCC(=O)O | inactive |
| Cc1ncc(COP(=O)(O)O)c(CN)c1O | inactive |
| CCC(O)c1ccccc1 (stereo not given) | inactive |
| COc1ccc2cc([C@H](C)CO)ccc2c1 | inactive |
| CCOC(=O)c1c[nH]c2cc(OCC(C)C)c(OCC(C)C)cc2c1=O | inactive |
| CC(=O)N[C@@H]1C(O[C@H]2O[C@H](C(=O)O)C(O)[C@H](O)[C@H]2O)[C@H](O)[C@@H](CO)O[C@H]1O[C@@H]1C(C(=O)O)O[C@@H](O[C@H]2[C@H](O)[C@@H](CO)OC(O)[C@@H]2NC(C)=O)[C@H](O)[C@H]1O (stereo not given in full) | inactive |
| CC(C)CCC[C@@H](C)[C@H]1CC[C@H]2[C@@H]3CC=C4C[C@@H](O)CC[C@]4(C)[C@H]3CC[C@]12C | inactive |
| NC(=O)OC[C@@H]1[C@H](NC(=O)/C(=N\OCC(=O)O)c2csc(N)n2)C(=O)N1S(=O)(=O)O | inactive |
| O=C[C@H](O)[C@@H](O)[C@@H](O)[C@H](O)CO | inactive |
| OB(O)O | inactive |
| O=C(O[C@H]1CN2CCC1CC2)N1CCc2ccccc2[C@@H]1c1ccccc1 | inactive |
| COc1ccc(/C=N/NC(=O)c2ccncc2)c(C(=O)O)c1OC | inactive |
| Oc1ccc(Cl)c2c1CCC2 | inactive |
| NC(=S)NS(=O)(=O)c1ccc(N)cc1 | inactive |
| Cc1ccc(S(=O)(=O)NC(=O)N[C@@H](C)Cc2ccccc2)cc1 | inactive |
| CC[C@@H](C)[C@@H](N)C1=N[C@H](C(=O)N[C@@H](CC(C)C)C(=O)N[C@@H](CCC(=O)O)C(=O)N[C@@H](C(=O)N[C@@H]2CCCCNC(=O)[C@@H](CC(N)=O)NC(=O)[C@@H](CC(=O)O)NC(=O)[C@@H](Cc3cnc[nH]3)NC(=O)[C@@H](Cc3ccccc3)NC(=O)[C@@H]([C@H](C)CC)NC(=O)[C@@H](CCCN)NC2=O)[C@@H](C)CC)CS1 (X1-LE[d(aIle)][dK][dOrn][dI][dF][dH][dD][dN]; lactam 4-C) | inactive |
